Records with an inconclusive call do not appear. The source made the active and inactive calls. The call rests on the fitted dose curve; in most records, active means well fitted inhibition curve with a large enough effect; inconclusive means small, poorly fitted or top-dose-only effect; inactive means no such curve, though single readings can be large or run the other way.
Target: Aldehyde dehydrogenase 1A1 (Homo sapiens) (UniProt P00352)
Assay: qHTS for Inhibitors of the Aldehyde Dehydrogenase Family (ALDH1A1) Confirmatory screens (AID 2061316); further: nearly all actives have a fitted effect of over 65% in size
Conditions: ALDH inhibition qHTS; series mostly up to 47.3 µM
Potency means the concentration at half of the fitted maximal effect.

Row | Structure (SMILES) | Potency
1 | COc1ccc(C2=Nn3c(nnc3-c3cccc(OC)c3OC)SC2)c(OC)c1 | inactive
2 | O=C(CN1C(=O)N/C(=C\c2cn(-c3cccc(C(=O)O)c3)cn2)C1=O)Nc1ccccc1Cl | inactive
3 | CN1CCN(c2ccc(Nc3nn4c(=O)c5ccccc5nc4s3)cc2)CC1 | 12.7 µM (active)
4 | O=S(=O)(c1ccccc1)N1CCN(c2nc(-c3ccc(Br)cc3)cs2)CC1 | 10.1 µM (active)
5 | Cc1cc(-c2nnc3n2CCCCC3)c(C)n1-c1ccc(Cl)c(Cl)c1 | 14.2 µM (active)
6 | Cc1ccnc(CC(=S)N2CCN(c3cccc(C(F)(F)F)c3)CC2)c1 | 10.1 µM (active)
7 | COc1ccc(C2=Nn3c(nnc3-c3cc(OC)ccc3OC)SC2)cc1 | 14.2 µM (active)
8 | Cc1cc(-c2nnc3n2CCCC3)c(C)n1-c1ccccc1 | 11.3 µM (active)
9 | Cc1cc(C)nc(NC(=S)N2CC3CN(c4ncc(C(F)(F)F)cc4Cl)CC3C2)c1 (configuration not stated) | 12.7 µM (active)
10 | O=[S+]([O-])(Nc1ccc(-c2nc3ccccc3[nH]2)cc1)c1ccc2c(c1)OCO2 | inactive
11 | FC(F)Oc1ccc(C2=Nn3c(nnc3-c3ccccc3C(F)(F)F)SC2)cc1OCC1CC1 | inactive
12 | FC(F)(F)c1ccc(-c2ccc(CNc3nc(-c4ccccc4C(F)(F)F)nc4ccccc34)cc2)cn1 | 7.98 µM (active)
13 | O=C(Nc1nc(-c2ccccc2)cs1)c1ccncc1NS(=O)(=O)c1ccc2ccccc2c1 | 8.96 µM (active)
14 | O=C(Nc1cncc(Cc2ccccc2)c1)c1ccc(-c2cccc([N+](=O)[O-])c2)o1 | 3.18 µM (active)
15 | O=C([C@H](Cc1ccc(O[S+](=O)([O-])c2cccnc2)cc1)N[S+](=O)([O-])c1ccccn1)N1CCN(c2ccccc2)CC1 | 5.04 µM (active)
16 | O=C(NCCCCc1ccccc1)C1CCN(c2nc(-c3ccc(Br)cc3)cs2)CC1 | 8.96 µM (active)
17 | COc1ccc(C2=Nn3c(nnc3-c3ccc(OC)cc3)SC2)cc1 | inactive

From PubChem BioAssay (NCATS)
